Results reported in PubChem BioAssay.
Active and inactive are the calls of the source. Unless noted, how the calls were made is not given here.

Assays:
[1] = test system: Wnt5a (protein binding on small-molecule microarray); assay: Wnt5a binders on small-molecule microarray, primary screen, biophysical, 635/667 nm fluorescence (AID 1142); details: 635 nm fluorescence, higher = more signal;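 further: fluorescence read at 667 nm with signal to noise per printed feature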
[2] = cell viability in Huh7 cells, primary screen, cytotoxicity control for HCV replication inhibitor project, CellTiter-Glo luminescence, basal, 48 h (AID 1143); details: Huh7 HCV replicon, higher = more signal, called active from +8 up or from −8 down;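 further: Huh7 hepatoma cells carrying a hepatitis C replication reporter with no stimulus; test concentration not given here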
[3] = P. aeruginosa biofilm formation inhibitors, primary screen, PAO1 strain, BacTiter-Glo luminescence, LB-PBS (AID 1144); details: 12 h, higher = more signal
[4] = CREB reporter modulators without forskolin, primary screen, cell-based, PC12, CRE-LacZ reporter, unstimulated (AID 1145); details: no forskolin, luminescence, 4.5 h, higher = more signal, called active from +8 up or from −8 down
[5] = CREB reporter modulators under forskolin, primary screen, cell-based, PC12, CRE-LacZ reporter, forskolin-stimulated (AID 1146); details: luminescence, 4.5 h, higher = more signal, called active from +8 up or from −8 down;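 further: PC12 cells with 6xCRE LacZ reporter stimulated by forskolin 10 µM; beta-galactosidase reporter signal reflecting CREB driven transcription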
[6] = biological target: Streptavidin (Streptomyces avidinii) (UniProt P22629); assay: streptavidin binders on small-molecule microarray, primary screen, artefact control for SMM compound annotation, biophysical, 635/667 nm fluorescence (AID 1147); details: streptavidin binding, higher = more signal;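 further: signal reflects streptavidin binding to arrayed compounds as a control protein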
[7] = small-molecule binders of probe aInhba, primary screen, biochemical, small-molecule microarray, 635/667 nm fluorescence (AID 1148); details: higher = more signal;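 further: score merges 667nm spot fluorescence with signal-to-noise for antibody binding to printed compounds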
Torsin-1A (Homo sapiens) [8] = biological target: Torsin-1A (Homo sapiens) (UniProt O14656); assay: torsin A binders from cell lysate, primary screen, small-molecule microarray, wild-type, 635/667 nm (AID 1149); details: COS7 hTOR1A-WT lysate, 635 nm fluorescence, higher = more signal
Torsin-1A (Homo sapiens) [9] = biological target: Torsin-1A (Homo sapiens) (UniProt O14656); assay: small-molecule binders of mutant TOR1A in lysate, primary screen, cell lysate, small-molecule microarray, COS7 lysate, 635/667 nm fluorescence (AID 1150); details: COS7 hTOR1A mutant lysate, 635 nm fluorescence, higher = more signal;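 further: score pools 667 nm emission and signal to noise measuring lysate protein binding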
[10] = test system: Sonic hedgehog protein (Shh); assay: small-molecule binders of Shh protein, primary screen, biochemical, small-molecule microarray, 635/667 nm fluorescence (AID 1151); details: small-molecule microarray binding, 635 nm fluorescence; higher = more signal;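 further: Shh protein binding to compounds spotted on small-molecule microarray slides; score combines spot fluorescence intensity with signal-to-noise across triplicate slides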
[11] = E. coli DRC41 culture turbidity changes, primary screen, E. coli filamentation inducer project, strain DRC41, OD650, 48 h (AID 1152);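 further: E. coli MC1000 strain DRC41 lacking acrAB efflux pump and sulA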; details: E. coli DRC41 (acrAB sulA), higher = more signal, called active from +8 up or from −8 down
[12] = small-molecule binders of probe aLefty1, primary screen, biochemical, small-molecule microarray, 635/667 nm fluorescence (AID 1153); details: higher = more signal;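 further: score merges spot fluorescence with signal-to-noise ratio from the scanned slide images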
[13] = PSAC antagonists in infected red cells, primary screen, cell-based, P. falciparum Indochina, OD700, 1 h (AID 1154); details: P. falciparum Indochina infected RBC osmotic lysis, higher = more signal, called active from +8 up or from −8 down
[14] = PSAC antagonists in infected red cells, primary screen, cell-based, P. falciparum Indochina, OD700, 2 h (AID 1155);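 further: lysis reports solute entry through the parasite surface anion channel PSAC; channel blockers reduce lysis of infected cells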; details: P. falciparum Indochina infected erythrocytes, osmotic lysis OD700; higher = more signal, called active from +8 up or from −8 down
[15] = osmotic lysis modulators in infected erythrocytes, primary screen, PSAC antagonist project, cell-based, P. falciparum Indochina, OD700, 3 h (AID 1156); details: higher = more signal, called active from +8 up or from −8 down
[16] = PSAC antagonists in infected red cells, primary screen, cell-based, P. falciparum Indochina, OD700, 18 h (AID 1157); details: P. falciparum Indochina infected erythrocytes, osmotic lysis OD700, 18 h; higher = more signal, called active from +8 up or from −8 down
[17] = modulators of S6 phosphorylation in cells, primary screen, cell-based, A549, cytoblot, luminescence, serum-stimulated (AID 1158); details: A549 phospho-S6 cytoblot, 5 h, higher = more signal;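 further: serum-stimulated A549 lung adenocarcinoma cells; signal is phosphorylated S6 detected by cytoblot immunostaining with HRP secondary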
[18] = biological target: NADPH oxidase 2 (Homo sapiens) (UniProt P04839); assay: NOX2-dependent H2O2 signal modulators, primary screen, NOX inhibitor project, cell-based, HEK293-NOX2, PMA-stimulated, Amplex Red fluorescence (AID 1159); details: 45 min, higher = more signal, called active from +8 up or from −8 down; further: test concentration not given here
[19] = biological target: NADPH oxidase 4 (Homo sapiens) (UniProt Q9NPH5); assay: NOX4-dependent H2O2 signal modulators, primary screen, NOX inhibitor project, cell-based, HEK293-NOX4, tetracycline-induced, Amplex Red fluorescence (AID 1160); details: 45 min, higher = more signal, called active from +8 up or from −8 down
[20] = biological target: NADPH oxidase 5 (Homo sapiens) (UniProt Q96PH1); assay: NOX5-dependent H2O2 signal modulators, primary screen, NOX inhibitor project, cell-based, HEK293-NOX5, Amplex Red fluorescence (AID 1161); details: HEK293-NOX5, ionomycin, 45 min, higher = more signal
Sequence of NADPH oxidase 5 (Homo sapiens) (Q96PH1 whole entry, looked up): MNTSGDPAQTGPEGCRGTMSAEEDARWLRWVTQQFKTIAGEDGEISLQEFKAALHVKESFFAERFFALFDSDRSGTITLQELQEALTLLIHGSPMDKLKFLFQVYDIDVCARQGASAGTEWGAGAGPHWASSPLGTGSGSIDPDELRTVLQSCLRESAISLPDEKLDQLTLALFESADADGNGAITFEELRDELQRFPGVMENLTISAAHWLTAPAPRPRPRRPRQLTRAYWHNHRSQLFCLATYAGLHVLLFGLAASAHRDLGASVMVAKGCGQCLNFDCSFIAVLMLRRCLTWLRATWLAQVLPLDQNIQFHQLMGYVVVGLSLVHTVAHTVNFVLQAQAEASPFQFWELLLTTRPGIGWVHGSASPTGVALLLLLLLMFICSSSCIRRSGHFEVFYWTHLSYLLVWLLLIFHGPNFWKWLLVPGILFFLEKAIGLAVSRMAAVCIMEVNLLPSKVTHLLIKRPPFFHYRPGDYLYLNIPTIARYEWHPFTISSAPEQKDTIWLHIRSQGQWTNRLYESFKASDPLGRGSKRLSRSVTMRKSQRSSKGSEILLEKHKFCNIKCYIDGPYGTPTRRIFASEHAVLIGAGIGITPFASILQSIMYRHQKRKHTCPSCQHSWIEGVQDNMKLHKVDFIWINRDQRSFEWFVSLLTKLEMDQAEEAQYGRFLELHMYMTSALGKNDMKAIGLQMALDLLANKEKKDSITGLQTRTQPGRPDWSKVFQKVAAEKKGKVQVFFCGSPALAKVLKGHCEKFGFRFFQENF

Sequence of Streptavidin (Streptomyces avidinii) (P22629 whole entry, looked up): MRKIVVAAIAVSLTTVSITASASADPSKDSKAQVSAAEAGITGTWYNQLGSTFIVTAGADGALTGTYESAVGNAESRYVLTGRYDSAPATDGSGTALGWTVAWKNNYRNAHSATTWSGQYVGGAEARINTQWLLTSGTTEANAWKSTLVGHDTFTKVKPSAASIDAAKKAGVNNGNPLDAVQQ
Sequence of NADPH oxidase 4 (Homo sapiens) (Q9NPH5 whole entry, looked up): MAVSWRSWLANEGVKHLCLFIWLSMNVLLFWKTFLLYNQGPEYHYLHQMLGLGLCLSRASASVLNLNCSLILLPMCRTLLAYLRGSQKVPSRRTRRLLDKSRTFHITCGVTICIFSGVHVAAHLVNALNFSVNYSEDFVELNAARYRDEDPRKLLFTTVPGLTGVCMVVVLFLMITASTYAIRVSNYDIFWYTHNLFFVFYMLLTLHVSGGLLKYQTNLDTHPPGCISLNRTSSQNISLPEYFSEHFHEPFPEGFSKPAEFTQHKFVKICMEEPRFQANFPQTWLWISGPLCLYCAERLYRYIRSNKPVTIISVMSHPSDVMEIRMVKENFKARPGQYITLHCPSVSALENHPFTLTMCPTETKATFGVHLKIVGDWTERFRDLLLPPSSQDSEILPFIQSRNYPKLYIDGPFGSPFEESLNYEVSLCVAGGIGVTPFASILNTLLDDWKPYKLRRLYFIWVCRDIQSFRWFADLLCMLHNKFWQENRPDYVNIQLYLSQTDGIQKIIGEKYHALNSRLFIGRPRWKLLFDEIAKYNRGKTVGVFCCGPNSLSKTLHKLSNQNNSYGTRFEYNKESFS
Sequence of NADPH oxidase 2 (Homo sapiens) (P04839 whole entry, looked up): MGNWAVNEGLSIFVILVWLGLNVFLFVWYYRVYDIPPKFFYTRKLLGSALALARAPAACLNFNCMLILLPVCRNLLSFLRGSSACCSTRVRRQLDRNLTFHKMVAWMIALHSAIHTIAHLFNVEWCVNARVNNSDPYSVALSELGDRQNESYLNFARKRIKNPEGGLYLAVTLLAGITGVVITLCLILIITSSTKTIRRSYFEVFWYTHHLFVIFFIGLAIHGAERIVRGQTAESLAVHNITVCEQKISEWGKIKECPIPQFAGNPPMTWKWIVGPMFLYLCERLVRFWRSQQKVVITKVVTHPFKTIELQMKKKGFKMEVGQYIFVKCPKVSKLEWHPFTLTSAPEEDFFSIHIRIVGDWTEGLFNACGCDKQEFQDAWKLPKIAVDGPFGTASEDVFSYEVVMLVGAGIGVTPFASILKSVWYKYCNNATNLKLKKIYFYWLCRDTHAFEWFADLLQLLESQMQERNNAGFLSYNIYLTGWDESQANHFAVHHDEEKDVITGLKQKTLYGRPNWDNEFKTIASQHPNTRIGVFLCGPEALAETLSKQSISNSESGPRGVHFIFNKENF
Sequence of Torsin-1A (Homo sapiens) (O14656 whole entry, looked up): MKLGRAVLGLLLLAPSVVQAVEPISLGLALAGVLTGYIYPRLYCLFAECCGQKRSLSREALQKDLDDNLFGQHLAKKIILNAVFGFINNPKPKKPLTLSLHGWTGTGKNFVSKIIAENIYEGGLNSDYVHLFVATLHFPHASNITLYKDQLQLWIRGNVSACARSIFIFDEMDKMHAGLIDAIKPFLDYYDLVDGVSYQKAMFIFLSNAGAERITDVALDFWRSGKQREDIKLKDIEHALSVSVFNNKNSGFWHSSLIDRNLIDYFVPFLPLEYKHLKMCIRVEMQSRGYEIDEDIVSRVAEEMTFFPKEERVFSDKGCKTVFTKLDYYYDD

| Structure (SMILES) | composite z-score [1] | z-score [2] | z-score [3] | z-score [4] | z-score [5] | composite z-score [6] | composite z-score [7] | composite z-score (Torsin-1A (Homo sapiens) [8]) | composite z-score (Torsin-1A (Homo sapiens) [9]) | composite z-score [10] | z-score [11] | composite z-score [12] | z-score [13] | z-score [14] | z-score [15] | z-score [16] | z-score [17] | z-score [18] | z-score [19] | z-score [20] |
| --- | --- | --- | --- | --- | --- | --- | --- | --- | --- | --- | --- | --- | --- | --- | --- | --- | --- | --- | --- | --- |
| CCOC(=O)[C@H](Cc1ccccc1)NC(=O)OC1CC(CCC2CC(CC)=NO2)OC2(CCCC(COC(=O)NCCC(C)C)O2)C1 (stereo not given in full) | 0.0453 | -0.24 (inactive) | 0.636 (inactive) | 0.105 (inactive) | 0.703 (inactive) | 0.851 | -0.154 | -0.182 | 0.225 | 0.135 | -0.0799 (inactive) | -0.101 | 3.14 (inactive) | -0.0787 (inactive) | -0.648 (inactive) | -0.39 (inactive) | -0.459 | -0.405 (inactive) | 0.109 (inactive) | 1.04 |
| C#CCCCON=C1C[C@@H](O)[C@@H](O)[C@@H]2[C@@H]3C(=O)N(Cc4ccccc4)C(=O)[C@@H]3CC[C@@H]12 | 0.087 | -0.0439 (inactive) | 0.943 (inactive) | -0.476 (inactive) | 0.174 (inactive) | -0.382 | -0.0675 | 0.103 | 0.0159 | -0.523 | 0.292 (inactive) | -0.0479 | 0.564 (inactive) | 0.579 (inactive) | -0.292 (inactive) | 0.06 (inactive) | -0.507 | -0.727 (inactive) | 0.47 (inactive) | 0.551 |
| COC(=O)CC=C[C@H](C)[C@@H](OCc1cccc(Br)c1)[C@@H](C)[C@H](OC)C1CCCCC1 | -0.375 | 0.137 (inactive) | 0.781 (inactive) | -1.05 (inactive) | -1.25 (inactive) | -0.243 | -0.128 | 0.312 | -0.119 | 0.341 | -0.533 (inactive) | -0.333 | 1.82 (inactive) | 0.675 (inactive) | -0.0293 (inactive) | 0.686 (inactive) | 0.433 | -0.453 (inactive) | 0.286 (inactive) | 0.664 |
| CC(C)=CCCC(C)=CCON=C1C[C@@H](O)[C@@H](O)[C@@H]2[C@@H]3C(=O)N(c4ccc(F)cc4F)C(=O)[C@@H]3CC[C@@H]12 | 0.291 | -1.52 (inactive) | -0.665 (inactive) | 1.24 (inactive) | 0.671 (inactive) | 1.45 | -0.152 | 0.815 | -0.0827 | 1.97 | 0.217 (inactive) | 0.0999 | 4.44 (inactive) | 1.21 (inactive) | 2.06 (inactive) | 1.07 (inactive) | -0.718 | -0.333 (inactive) | -0.0951 (inactive) | 0.0854 |
| CON=C(C)CCC(=O)OC[C@H]1O[C@H](c2ccccc2)C=C[C@@H]1Oc1ccc(OC)cc1 | 0.564 | -0.539 (inactive) | -0.38 (inactive) | 1.88 (inactive) | -0.0322 (inactive) | 0.0584 | -0.0963 | 0.0952 | -0.013 | 0.556 | -2.31 (inactive) | -0.196 | 5.54 (inactive) | 1.17 (inactive) | 12.7 (active) | 0.49 (inactive) | -0.312 | -2.7 (inactive) | -0.458 (inactive) | -4.44 |
| CCOC(=O)CCN1C(=O)[C@H]2[C@H]3[C@H](O)[C@H](O)CC(=NNC(=O)OCc4ccccc4)[C@@H]3CC[C@H]2C1=O | 0.109 | 0.13 (inactive) | -0.143 (inactive) | 0.161 (inactive) | -0.244 (inactive) | 0.551 | -0.218 | 0.701 | 0.672 | 1.26 | 0.809 (inactive) | -0.147 | 0.0026 (inactive) | -0.37 (inactive) | -0.371 (inactive) | -0.0393 (inactive) | 0.33 | -4.57 (inactive) | 0.0939 (inactive) | 0.181 |
| COC(=O)CC=C[C@@H](C)[C@@H]1C=C[C@H](O)[C@@H](CO)O1 | -0.27 | 0.362 (inactive) | -0.159 (inactive) | 0.648 (inactive) | 1.03 (inactive) | 0.89 | -0.163 | 0.473 | 0.448 | 0.495 | 0.372 (inactive) | -0.472 | 0.0339 (inactive) | 0.447 (inactive) | -0.27 (inactive) | -0.0707 (inactive) | 0.338 | 0.418 (inactive) | -0.23 (inactive) | 0.576 |
| CC(C)[C@@H](OCc1ccccc1)[C@H](C)C=NOC[C@@H](O)COCc1ccco1 | -0.304 | -0.33 (inactive) | 0.117 (inactive) | 1.99 (inactive) | 0.109 (inactive) | -2.14 | -0.32 | -0.712 | -0.491 | -1.11 | 0.776 (inactive) | -0.866 | 0.726 (inactive) | -0.332 (inactive) | -0.302 (inactive) | -0.0498 (inactive) | 0.0388 | -0.0623 (inactive) | 0.402 (inactive) | -0.548 |
| CCOC(=O)[C@H](CC(C)C)NC(=O)CCC1CC(OC(=O)NCc2cccc3ccccc23)CC2(CCCC(COC(=O)NCc3cccc(C(F)(F)F)c3)O2)O1 (stereo not given in full) | -0.0645 | -0.0149 (inactive) | -0.658 (inactive) | 0.288 (inactive) | -0.274 (inactive) | 0.626 | -0.0872 | 0.27 | 0.261 | 0.258 | 0.366 (inactive) | -0.144 | -0.406 (inactive) | -0.0787 (inactive) | 0.976 (inactive) | 0.613 (inactive) | 0.273 | 0.176 (inactive) | 0.794 (inactive) | 0.259 |
